Data published in PubChem BioAssay (Tox21).
“And” between values parts separate entries of the source, which are not always exact repeats. Equal values may be shown once. Results filed as inconclusive are left out. Entries that show only a call come without a potency. Some compounds were tested as several samples or in several runs, with calls that do not always agree. The source made the active and inactive calls. Unless noted, the call rests on the fitted dose curve; in most records, active means well fitted curve in the direction sought with a large enough effect in the repeat runs; inconclusive means weak or mixed curves; inactive means no such curve, though single readings can be large; an effect the other way counts as inactive or inconclusive.

Assays:
[1] = qHTS assay to identify small molecule antagonists of the glucocorticoid receptor (GR) signaling pathway - cell viability counter screen (AID 720693); further: nearly all actives have a fitted effect of over 55% in size
[2] = qHTS assay for identifying genotoxic compounds that show differential cytotoxicity against isogenic chicken DT40 cell lines with known DNA damage response pathways - wild type cell line (AID 743012); further: nearly all actives have a fitted effect of over 60% in size; further: potency means the concentration at half of the fitted maximal effect
Outline: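 Endpoint: CellTiter-Glo luminescence, 30 min RT. Cells: wild type DT40, 300/well. Exposure: compounds in DMSO, 40 h, 37 C/5% CO2, after ~0.5 h pre-incubation.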

[3] = qHTS assay for identifying genotoxic compounds that show differential cytotoxicity against isogenic chicken DT40 cell lines with known DNA damage response pathways - Rev3 mutant cell line (AID 743014); further: nearly all actives have a fitted effect of over 55% in size; further: potency means the concentration at half of the fitted maximal effect
[4] = qHTS assay for identifying genotoxic compounds that show differential cytotoxicity against isogenic chicken DT40 cell lines with known DNA damage response pathways - Rad54/Ku70 mutant cell line (AID 743015); further: nearly all actives have a fitted effect of over 60% in size; further: potency means the concentration at half of the fitted maximal effect
[5] = qHTS assay to identify small molecule antagonists of the androgen receptor (AR) signaling pathway - cell viability counter screen (AID 743033; further: nearly all actives have a fitted effect of over 45% in size)
[6] = qHTS assay to identify small molecule antagonists of the androgen receptor (AR) signaling pathway using the MDA cell line - cell viability counter screen (AID 743041; further: nearly all actives have a fitted effect of over 45% in size; further: potency means the concentration at half of the fitted maximal effect)
Outline: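 qHTS viability read-out; MDA-kb2 AR-luc; R1881-stimulated; 16 h exposure at 37C, 0% CO2; CellTiter-Fluor, 30 min; fluorescence intensity.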

[7] = biological target: Androgen receptor (Homo sapiens) (UniProt P10275); assay: qHTS assay to identify small molecule agonists of the androgen receptor (AR) signaling pathway using the MDA cell line (AID 743040; further: nearly all actives have a fitted effect of over 20% in size)
Outline: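 Agonist activity is measured as luciferase luminescence in human MDA-kb2 cells whose MMTV reporter responds to both AR and GR. Compounds in DMSO incubate 16 h at 37C, 0% CO2, and ONE-Glo is read after 30 min.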

[8] = biological target: Androgen receptor (Homo sapiens) (UniProt P10275); assay: qHTS assay to identify small molecule antagonists of the androgen receptor (AR) signaling pathway using the MDA cell line (AID 743042; further: nearly all actives have a fitted effect of over 55% in size)
Outline: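 MDA-kb2 cells (human breast carcinoma, stably carrying an MMTV-luciferase reporter responsive to AR and GR) were plated at 3,000 cells/well and preincubated 5 hr at 37C, then given compound plus R1881 agonist for 16 h. ONE-Glo luminescence was read.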

[9] = biological target: Androgen receptor (Homo sapiens) (UniProt P10275); assay: qHTS assay to identify small molecule antagonists of the androgen receptor (AR) signaling pathway (AID 743035; active means well fitted inhibition curve with a large enough effect in the signal ratio in the repeat runs, not every such curve was filed as active; the % refers to the signal ratio)
Outline: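 R1881 agonist challenge of a HEK293 UAS-beta-lactamase AR reporter line in the presence of compound (16 h, 37C); signal taken as FRET fluorescence after 2 h with LiveBLAzer B/G substrate at room temperature.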

[10] = biological target: Androgen receptor (Homo sapiens) (UniProt P10275); assay: qHTS assay to identify small molecule agonists of the androgen receptor (AR) signaling pathway (AID 743036; active means well fitted activation curve with a large enough effect in the signal ratio in the repeat runs, with a control signal flat, not every such curve was filed as active; the % refers to the signal ratio)
Outline: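 Agonist activity was scored by beta-lactamase reporter fluorescence in stably transfected HEK293 cells exposed to compounds for 16 h at 37C and 5% CO2. Substrate loading took 2 h at room temperature.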

Sequence of Androgen receptor (Homo sapiens) (P10275 whole entry, looked up): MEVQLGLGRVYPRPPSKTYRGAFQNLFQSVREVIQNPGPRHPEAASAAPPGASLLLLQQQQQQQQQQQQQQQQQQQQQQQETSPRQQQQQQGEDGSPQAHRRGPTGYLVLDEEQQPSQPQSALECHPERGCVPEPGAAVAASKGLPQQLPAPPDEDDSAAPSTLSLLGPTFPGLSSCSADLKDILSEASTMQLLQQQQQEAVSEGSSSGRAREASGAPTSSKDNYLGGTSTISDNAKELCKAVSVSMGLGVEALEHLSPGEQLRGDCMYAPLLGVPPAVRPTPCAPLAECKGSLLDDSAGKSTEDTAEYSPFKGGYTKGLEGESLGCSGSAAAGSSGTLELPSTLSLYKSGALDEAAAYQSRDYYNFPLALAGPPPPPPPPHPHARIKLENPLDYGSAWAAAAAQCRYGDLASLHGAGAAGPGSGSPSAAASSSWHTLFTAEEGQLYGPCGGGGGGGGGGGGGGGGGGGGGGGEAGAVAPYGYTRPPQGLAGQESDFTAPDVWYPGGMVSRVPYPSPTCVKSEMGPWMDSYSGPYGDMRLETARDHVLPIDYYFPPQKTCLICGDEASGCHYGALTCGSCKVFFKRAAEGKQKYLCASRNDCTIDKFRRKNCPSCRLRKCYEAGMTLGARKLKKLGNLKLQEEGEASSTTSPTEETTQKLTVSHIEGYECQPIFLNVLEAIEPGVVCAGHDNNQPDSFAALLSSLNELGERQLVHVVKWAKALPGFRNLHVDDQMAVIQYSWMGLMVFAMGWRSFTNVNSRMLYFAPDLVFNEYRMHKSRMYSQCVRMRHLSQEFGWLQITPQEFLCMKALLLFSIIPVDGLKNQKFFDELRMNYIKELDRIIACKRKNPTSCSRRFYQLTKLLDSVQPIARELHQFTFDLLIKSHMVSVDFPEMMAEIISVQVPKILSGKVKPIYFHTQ

Row | Compound | outcome [1] | Potency [2] | Potency [3] | Potency [4] | outcome [5] | Potency [6] | Potency [7] | outcome [8] | outcome [9] | Potency [10]
1 | C=CCCCCCCCCC(=O)O | inactive | inactive | inactive | inactive | inactive | inactive |  |  |  | 
2 | CC(C)CC(C)O (stereo not drawn) | inactive | inactive | inactive and 61.1 µM (active) | inactive | inactive | inactive |  |  |  | 
3 | O=C(O)c1cc2ccccc2cc1O | inactive | inactive | inactive | inactive | inactive | inactive | inactive | inactive |  | 
4 | C=Cc1ccc(C)cc1 | inactive | inactive | inactive | inactive | inactive | inactive |  |  |  | 
5 | CC(C)c1cccc(C(C)C)c1 | inactive | inactive | inactive | inactive | inactive | inactive |  |  |  | 
6 | CSc1ccc(Cl)cc1 | inactive | inactive | inactive | inactive | inactive | inactive | inactive | inactive | inactive | inactive
7 | O=C1C(c2[nH]c3ccccc3c2O)=Nc2ccccc21 | inactive | inactive | inactive | inactive | inactive | inactive |  |  |  | 
8 | CC(=O)Oc1ccc(C)cc1 | inactive | inactive | inactive | inactive | inactive | inactive | inactive | inactive | inactive | inactive
9 | OC1C(O)C(O)C(O)C(O)C1O (stereo not drawn) | inactive | inactive | inactive | inactive | inactive | inactive |  |  |  | 
10 | COc1cc(OC)c(C(=O)CCCN2CCCC2)c(OC)c1 | inactive | inactive | inactive and 21.7 µM (active) | inactive | inactive | inactive | inactive | inactive | inactive | inactive
11 | CC(C)(C#N)c1cc(Cn2cncn2)cc(C(C)(C)C#N)c1 | inactive | inactive | inactive | inactive | inactive | inactive |  |  |  | 
12 | CC(O)CC(C)(C)O (stereo not drawn) | inactive | inactive | inactive | inactive | inactive | inactive |  |  |  | 
13 | O=C(O)CCCCCCCCC(=O)O | inactive | inactive | inactive | inactive | inactive | inactive |  |  |  | 
14 | O=C(O)c1ccc(C(=O)O)c(C(=O)O)c1 | inactive | inactive | inactive | inactive | inactive | inactive | inactive | inactive | inactive | inactive
15 | OCc1ccccc1 | inactive | inactive | inactive | inactive | inactive | inactive | inactive | inactive | inactive | inactive
16 | CC(=O)CC(C)(C)O | inactive | inactive | inactive | inactive | inactive | inactive | inactive | inactive | inactive | inactive
17 | NCCNCCN | inactive | inactive | inactive and 68.6 µM (active) | inactive | inactive | inactive |  |  |  | 
18 | CC(=O)CCC=C(C)C | inactive | inactive | inactive | inactive | inactive | inactive |  |  |  | 
19 | NCCCCCCN | inactive | inactive | inactive | inactive | inactive | inactive |  |  |  | 
20 | OCc1cccc(Oc2ccccc2)c1 | inactive | inactive | inactive | inactive | inactive | inactive | inactive | inactive |  | inactive

Row | Compound | outcome [1] | Potency [2] | Potency [3] | Potency [4] | outcome [5] | Potency [6] | Potency [7] | outcome [8] | outcome [9] | Potency [10]
21 | COc1ccc(CCC(C)=O)cc1 | inactive | inactive | inactive | inactive | inactive |  |  |  |  | 
22 | COc1ccccc1OCC(O)CO (stereo not drawn) | inactive | inactive | inactive | inactive | inactive | inactive | inactive | inactive | inactive | inactive
23 | CCCCCCC=O | inactive | inactive and 48.6 µM (active) | inactive and 43.3 µM (active) | inactive and 43.3 µM (active) | inactive | inactive |  |  |  | 
24 | CCNc1ccccc1 | inactive | inactive | inactive | inactive | inactive | inactive | inactive | inactive | inactive | inactive
25 | O=C(O)Cn1c(=O)n(Cc2ccc(Br)cc2F)c(=O)c2ccc(Cl)cc21 | inactive | inactive | inactive | inactive | inactive | inactive | inactive | inactive |  | 
26 | CC(C)CC(=O)CC(C)CC(C)C (stereo not drawn) | inactive | inactive | inactive | inactive | inactive | inactive | inactive | inactive | inactive | inactive
27 | CC(=O)OCc1ccccc1 | inactive | inactive | inactive | inactive | inactive | inactive | inactive | inactive | inactive | inactive
28 | CN/C(=C\[N+](=O)[O-])NCCSCc1csc(CN(C)C)n1 | inactive | inactive | inactive | inactive | inactive | inactive | inactive | inactive | inactive | inactive
29 | CCCCCC(=O)O | inactive | inactive | inactive | inactive | inactive | inactive | inactive | inactive | inactive | inactive
30 | Cc1ccc([N+](=O)[O-])cc1S(=O)(=O)O | inactive | inactive | inactive | inactive | inactive | inactive | inactive | inactive | inactive | inactive
31 | CC(C)CCCCCCCOC(=O)CCCCC(=O)OCCCCCCCC(C)C | inactive | inactive | inactive and 38.6 µM (active) | inactive | inactive | inactive |  |  |  | 
32 | CC(CCO)CC(C)(C)C (stereo not drawn) | inactive | inactive | inactive | inactive | inactive | inactive | inactive | inactive | inactive | inactive
33 | COC(=O)c1cccnc1 | inactive | inactive | inactive | inactive | inactive | inactive | inactive | inactive | inactive | inactive
34 | COc1ccc(C)cc1N | inactive | inactive | inactive | inactive | inactive | inactive | inactive | inactive | inactive | inactive
35 | N[C@H](Cc1c[nH]c2ccccc12)C(=O)O | inactive | inactive | inactive | inactive | inactive | inactive |  |  |  | 
36 | CCOC(=O)c1ccc(N)cc1 | inactive | inactive | inactive | 7.17 µM (active) and inactive | inactive | inactive |  |  |  | 
37 | C=CC(C)CCCC(C)(C)O (stereo not drawn) | inactive | inactive | inactive and 61.1 µM (active) | inactive | inactive | inactive |  |  |  | 
38 | CCCCCCCCCCCCCCCCO | inactive | inactive | inactive and 68.6 µM (active) | inactive | inactive | inactive |  |  |  | 
39 | c1ccc2c(c1)Cc1ccccc1-2 | inactive | inactive | inactive and 61.1 µM (active) | inactive and 61.1 µM (active) | inactive | inactive |  |  |  | 
40 | CCCCCCCCCCCCCCCC(=O)OC(C)C | inactive | inactive | inactive | inactive | inactive | inactive |  |  |  | 

Row | Compound | outcome [1] | Potency [2] | Potency [3] | Potency [4] | outcome [5] | Potency [6] | Potency [7] | outcome [8] | outcome [9] | Potency [10]
41 | CC(C)(Oc1ccc(CCNC(=O)c2ccc(Cl)cc2)cc1)C(=O)O | inactive | inactive | inactive | inactive | inactive | inactive |  |  |  | 
42 | C=C(C)[C@H]1CC=C(C)C(=O)C1 | inactive | inactive | inactive | inactive | inactive | inactive |  |  |  | 
43 | CC(=O)c1ccc(O)cc1 | inactive | inactive | inactive | inactive | inactive | inactive |  |  |  | 
44 | N#Cc1ccccc1 | inactive | inactive | inactive | inactive | inactive | inactive |  |  |  | 
45 | C[Si]1(C)O[Si](C)(C)O[Si](C)(C)O[Si](C)(C)O1 | inactive | inactive | inactive | inactive | inactive | inactive |  |  |  | 
46 | O=S(=O)(O)c1ccc(N=Nc2c(O)ccc3cc(S(=O)(=O)O)ccc23)cc1 | inactive | inactive | inactive | inactive | inactive | 30.8 µM (active) and 27.3 µM (active) |  |  |  | 
47 | O=[N+]([O-])c1ccc2nc[nH]c2c1 | inactive | inactive | inactive | inactive | inactive | inactive |  |  |  | 
48 | O=c1[nH]cnc2[nH]ncc12 | inactive | inactive | inactive | inactive | inactive | inactive |  |  |  | 
49 | CC(C)=CCl | inactive | inactive | 34.8 µM (active) and inactive | inactive | inactive | inactive |  |  |  | 
50 | CCOCC(=O)O | inactive | inactive | inactive | inactive | inactive | inactive |  |  |  | 
51 | CCCCCCO | inactive | inactive | inactive | inactive | inactive | inactive |  |  |  | 
52 | O=C(O)c1ccc(S(=O)(=O)N(Cl)Cl)cc1 | inactive | inactive | 43.5 µM (active) | inactive and 24.5 µM (active) | inactive | inactive |  |  |  | 
53 | CC(=O)OCCOC(C)=O | inactive | inactive | inactive | inactive | inactive | inactive |  |  |  | 
54 | C=CC(=O)OCCC(=O)O | inactive | inactive | inactive | inactive | inactive | inactive |  |  |  | 
55 | CCCCCCCCCCCC(=O)OC | inactive | inactive | inactive | inactive | inactive | inactive |  |  |  | 
56 | COc1ccc([N+](=O)[O-])cc1N | inactive | inactive | inactive | inactive and 54.5 µM (active) | inactive | inactive |  |  |  | 
57 | CCOCCOCCOCCO | inactive | inactive | inactive | inactive | inactive | inactive |  |  |  | 
58 | CCc1ccccc1CC | inactive | inactive | inactive | inactive | inactive | inactive |  |  |  | 
